This is part of a sample that, as a whole, favours compounds with a hit. Of some 83,000 tested, about 20% had one in any assay.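 Testing used 96-well plates and a 48-hour single-concentration exposure. Example: -40 means 40% of the starting cells died.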 Unmarked numbers belong to inactive results. The source made the active and inactive calls. Rule for the calls: active = growth percent below 10; inactive = the rest.
Legend:
Assay in all cases: NCI-60 one-dose screen, 48 h (100 = growth as untreated, 0 = no growth, -100 = all killed)
NCI-H23 lung = details: 10 µM unless noted
NCI-H226 lung = details: 10 µM unless noted
NCI-H322M lung = details: 10 µM unless noted
HOP-62 NSCLC = details: 10 µM unless noted
NCI-H460 lung = details: 10 µM unless noted
HOP-92 NSCLC = details: 10 µM unless noted
NCI-H522 lung = details: 10 µM unless noted
A549/ATCC NSCLC = details: 10 µM unless noted
786-0 renal = details: 10 µM unless noted
COLO 205 colon = details: 10 µM unless noted
DU-145 prostate = details: 10 µM unless noted
K-562 leukemia = details: 10 µM unless noted
MALME-3M melanoma = details: 10 µM unless noted
MDA-MB-231 breast = details: 10 µM unless noted
RXF 393 renal = details: 10 µM unless noted
SF-268 CNS = details: 10 µM unless noted
SF-295 CNS = details: 10 µM unless noted
SF-539 CNS = details: 10 µM unless noted
UACC-257 melanoma = details: 10 µM
M14 melanoma = details: 10 µM unless noted

| Structure (SMILES) | growth (NCI-H23 lung) | growth (NCI-H226 lung) [%] | growth (NCI-H322M lung) [%] | growth (HOP-62 NSCLC) | growth (NCI-H460 lung) | growth (HOP-92 NSCLC) | growth (NCI-H522 lung) | growth (A549/ATCC NSCLC) | growth (786-0 renal) | growth (COLO 205 colon) | growth (DU-145 prostate) | growth (K-562 leukemia) | growth (MALME-3M melanoma) | growth (MDA-MB-231 breast) [%] | growth (RXF 393 renal) | growth (SF-268 CNS) | growth (SF-295 CNS) | growth (SF-539 CNS) | growth (UACC-257 melanoma) | growth (M14 melanoma) |
| --- | --- | --- | --- | --- | --- | --- | --- | --- | --- | --- | --- | --- | --- | --- | --- | --- | --- | --- | --- | --- |
| Oc1ccc(CSc2nnc(-c3cnccn3)o2)c2cccnc12 | 12.1% | 23.6 | 31.6 | 20.9% | 2.29% (active) | -9.09% (active) | 7.24% (active) | 20.9% | 24.5% | 85.4% | 26.1% | 10.2% | -6.87% (active) | 31 | 20.6% | 22.9% | -7.6% (active) | 18.6% | 6.92% (active) | 28.6% |
| O=S(=O)(Nc1cc(Cl)c(F)c(Cl)c1)c1ccc(-c2cnc(C3CC3)o2)cc1 | 45.3% | 49.4 | 49.9 | 36.2% | 16.5% | 63% | 32.8% | 41.5% | 43.5% | 8.82% (active) | 24.4% | 15% | 55% | 56.2 | 5.28% (active) | 73.9% | 16.8% | 19.2% | 70.3% | 23% |
| COc1cc(CNC(=O)/C=C/c2ccccc2)ccc1OCC(=O)NO | 103% | 97.4 | 103 | 102% | 109% | 98.4% | 89.9% | 101% | 103% | 102% | 103% | 88.9% | 84.9% | 98.4 | 111% | 101% | 102% | 100% | 91.5% | 100% |
| C#C[C@]1(O)CC[C@H]2[C@@H]3CC=C4c5sc(Nc6nc(C)cc(OC)n6)nc5CC[C@]4(C)[C@H]3CC[C@@]21C | 71.9% | 71 | 92.9 | 40% | 21.9% | 43.9% | 88.1% | 53.9% | -4.27% (active) | 78.5% | 61.4% | 14% | 24% | 56.1 | -34.9% (active) | 35.8% | -60% (active) | -14.8% (active) | 46.1% | 27% |
| Cn1cc2c(c1)-c1c(sc3nc(-c4ccc(NC(=O)Nc5cc(C(C)(C)C)on5)cc4)cn13)CC2 | 50.7% | 51.8 | 75.6 | 16.7% | 27.5% | 42.8% | 81.5% | 64.5% | -3.49% (active) | 45.6% | 57.9% | 15.3% | 66.2% | 49.8 | -23.4% (active) | 50.5% | -41% (active) | 22.3% | 93.1% | 60.5% |
| CCCC(=O)NC(c1cccnc1)c1ccc2c(C)ccnc2c1O (stereo not given) | 37.8% | 17.2 | 27.2 | 23.4% | 6.08% (active) | 47.2% | 0.954% (active) | 16% | 26% | 9.55% (active) | 30.1% | 21.4% | 21.2% | 32.9 | 20.4% | 21.9% | 17.8% | 14.6% | 5.9% (active) | 9.45% (active) |
| CCN1C(=O)N(CC)C2SC(N/N=C/c3ccccc3F)=NC21 (stereo not given) | 31.6% | 45.1 | 53.3 | 30.9% | 4.97% (active) | 8.68% (active) | -35.6% (active) | 27.3% | 30.6% | -47.6% (active) | 16.6% | 9.76% (active) | 71.1% | 24.1 | 46.4% | 45.4% | 11.6% | -16.7% (active) | 61% | 17.2% |
| C#CCOc1ccc(C(Nc2ccc(Cl)cc2)c2nnnn2C2CCCCC2)cc1 (stereo not given) | 91.7% | 88.4 | 93.6 | 83.4% | 83.1% | 81.8% | 81% | 78.8% | 92.5% | 97.9% | 93.8% | 82.2% | 98.8% | 76.9 | 87% | 80.2% | 74.5% | 98.6% | 86.2% | 99.4% |
| C=C(C)[C@@H]1CC[C@]2(C)[C@H](CC=C3[C@@H]4CC(C)(C)CC[C@]4(C(=O)NCC#CCN4CCN(C)CC4)CC[C@]32C)[C@@]1(C)CCC#N | 79.4% | 86.7 | 85.8 | 81.3% | 10.7% | 13% | 78.3% | 52.9% | 52.3% | 86.6% | 63.4% | -7.15% (active) | 34.6% | 47.8 | 53.7% | 65.4% | 70.5% | 87.7% | 91.3% | -63.7% (active) |
| Oc1ccccc1-c1nnc(SCc2ccc(O)c3ncccc23)o1 | 23.5% | 67.5 | 64.2 | 31.1% | 5.53% (active) | -8.17% (active) | 20.7% | 27.5% | 32.2% | 113% | 29.6% | 19.8% | 30.3% | 60.6 | 29.4% | 34.1% | 15.3% | 37% | 25.2% | 27.4% |
| CC(C)=CCc1c(O)c(CC=C(C)C)c2c(c1O)C(=O)C1=C[C@@H]3C[C@H]4C(C)(C)O[C@@](C/C=C(\C)C(=O)O)(C3=O)[C@@]14O2 | -59.3% (active) | 72.1 | 21.7 | -13.7% (active) | -41.8% (active) | -21.8% (active) | -51.4% (active) | 4.97% (active) | -27.6% (active) | -94.2% (active) | -60.5% (active) | 5.16% (active) | -19.3% (active) | 29.8 | -82.2% (active) | 5.98% (active) | -9.35% (active) | -77.5% (active) | -38.2% (active) | 5.07% (active) |
| CS(=O)c1nccc(-c2c(-c3ccc(F)c(OCCc4ccc(F)cc4)c3)nc3sccn23)n1 (stereo not given) | 7.95% (active) | 111 | 65.4 | 99.7% | 59.1% | 47.1% | -61.7% (active) | 101% | 95.3% | 102% | 1.03% (active) | 7.91% (active) | 55.6% | 45 | 60.9% | 93.3% | 98.3% | 91.2% | -0.163% (active) | 67.6% |
| CCN1C(=O)N(CC)C2SC(N/N=C/c3ccccc3)=NC21 (stereo not given) | 31.1% | 43 | 51.7 | 38.3% | 6.05% (active) | 2.09% (active) | -34.3% (active) | 28.7% | 32.7% | -43.5% (active) | 22.5% | 14.7% | 58.2% | 26 | 41.5% | 47.6% | 12.8% | -11.2% (active) | 62.9% | 12.3% |
| Oc1ccc(CSc2nnc(-c3ccncc3)o2)c2cccnc12 | 17.7% | 22.7 | 39.4 | 12.3% | 4.37% (active) | -20.8% (active) | 11.6% | 15.4% | 31.3% | 68.4% | 26% | 14.7% | 2.27% (active) | 24.5 | 7.2% (active) | 26.3% | 3.07% (active) | 18% | -2.73% (active) | 25.4% |
| O=C(CCCCCCN1CC(=O)N2[C@@H](c3ccc(Cl)c(F)c3)c3[nH]c4ccccc4c3C[C@H]2C1=O)NO | 95.3% | 101 | 86.1 | 78.8% | 79.5% | 92.2% | 71.7% | 104% | 93.9% | 97.4% | 87.8% | 53.7% | 59.8% | 75.9 | 100% | 106% | 78.7% | 83.8% | 82% | 82.4% |

From PubChem BioAssay (NCI)
